p53 PUMA act: mutant p53 pathway re-activators, primary screen, cell-based, SW480, luciferase, single point, HTS | SW480 PUMA-promoter luciferase, p53 mutant reactivation | actives 1.5% (n = 28,000) | activation, % at 9.98 µM | AID 624151, 2012; in the data active = activation above about 52%
ID4 SMM: binders of human ID4 protein, primary screen, biochemical, small molecule microarray, single point | DNA-binding protein inhibitor ID-4 (Homo sapiens), P47928 | Flag-ID4 binding, fluorescence F/B | calls only | actives 1.2% (n = 31,000); call rule not given here;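 note: a binder raises fluorescence above local background on the spot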
Target sequence (P47928 whole entry, looked up): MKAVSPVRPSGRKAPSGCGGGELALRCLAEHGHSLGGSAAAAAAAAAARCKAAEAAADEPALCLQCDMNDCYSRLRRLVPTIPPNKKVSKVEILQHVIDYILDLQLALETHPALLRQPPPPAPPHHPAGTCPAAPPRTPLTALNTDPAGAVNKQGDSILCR
Of the large screens only hits and unclear results are named; the others gave an inactive call. Rows were chosen to be rich in hits. Some 2.3% of all compounds tested hit in one or more screens of this group.

NC(=O)c1c(NC(=O)C(Cc2ccccc2)N2C(=O)c3ccccc3C2=O)sc2c1CCCC2 (stereo unspecified)	ID4 SMM active
COC(=O)c1c(NC(=S)Nc2ccc([N+](=O)[O-])cc2OC)sc(C)c1C	none
Cc1ccc(-c2noc(CCC(=O)Nc3cccc([N+](=O)[O-])c3)n2)cc1	none
C[C@@H]1CN([C@H](C)CO)S(=O)(=O)c2ccc(-c3cccc(C(=O)N(C)C)c3)cc2O[C@H]1CN(C)C(=O)Nc1ccc(F)cc1	ID4 SMM active
OCc1cc2ncnc(Nc3ccc(O)c(Br)c3)c2cc1CO	none
O=C(COc1ccc(Cl)cc1)Nc1cccnc1	none
Cc1cccc(N(CC(=O)Nc2ccc(Cl)cc2)S(C)(=O)=O)c1C	none
COc1ccc(NC(=O)COc2ccc(Cl)c(C)c2)c([N+](=O)[O-])c1	p53 PUMA act 74.1
CCc1c(C)sc(NC(=O)C2CC(c3cc(Cl)c(OC)cc3OC)=NO2)c1C#N (stereo unspecified)	none
C[C@H](CO)N1C[C@H](C)[C@@H](CN(C)CC2CCCCC2)OCc2cn(nn2)CCCC1=O	ID4 SMM active (no result: p53 PUMA act)
O=[N+]([O-])c1cccc(COc2ccc(-c3cnc4ccccc4n3)cc2)c1	p53 PUMA act 63
CC(=O)N(C)C[C@@H]1Oc2cc(-c3ccccc3C)ccc2S(=O)(=O)N([C@H](C)CO)C[C@@H]1C	ID4 SMM active
CCC1(CC)Cc2ccccc2-c2[nH]c(=S)n(Cc3ccccc3)c(=O)c21	none
Cc1cc(NC(=O)c2cc3nc(-c4cccs4)cc(C(F)(F)Cl)n3n2)n(-c2ccccc2)n1	none
Cc1c(Br)c([N+](=O)[O-])nn1CC(=O)Nc1sc2c(c1C#N)CCCC2	none
C[C@H](CO)N1C[C@H](C)[C@H](CN(C)Cc2cncnc2)Oc2cc(-c3ccncc3)ccc2S1(=O)=O	ID4 SMM active
COc1ccc(NC(=O)COc2ccc(Br)cc2Cl)c([N+](=O)[O-])c1	none
COc1cccc(OCC(=O)Nc2ccc(OC)c(NC(=O)c3ccco3)c2)c1	none
C[C@H](CO)N1C[C@H](C)[C@H](CN(C)C)Oc2cc(-c3ccncc3)ccc2S1(=O)=O	none (no result: ID4 SMM)
C[C@H](CO)N1C[C@H](C)[C@H](CN(C)CC2CCCCC2)OCc2cn(nn2)CCCC1=O	none (no result: p53 PUMA act)
C[C@H]1CN([C@@H](C)CO)C(=O)CCCn2nncc2CO[C@@H]1CN(C)C(=O)Nc1ccccc1F	none
NC(=O)C1CCN(C(=O)CSc2nnnn2-c2ccccc2)CC1	none
Cc1noc(C)c1NC(=O)N(C)C[C@@H]1OCCCC[C@@H](C)Oc2ccc(NC(=O)Cc3ccccc3)cc2C(=O)N([C@@H](C)CO)C[C@@H]1C	none
COc1ccc(-c2nnc(SCC(=O)Nc3ccc(C)cc3C)n2-c2ccccc2)cc1OC	none
CCc1cccc(OCC(=O)Nc2ccc(OC)cc2[N+](=O)[O-])c1	p53 PUMA act 91.0
O=C(O)CCSc1nc(-c2ccccc2)c(-c2ccccc2)[nH]1	ID4 SMM active
O=C(NCc1nc2ccccc2[nH]1)C1=C[C@@H](C2CC2)C[C@@H](OCc2ccc(CO)cc2)O1	none (no result: p53 PUMA act)
Cc1ccc(OCC(=O)Nc2cccc(C(=O)O)c2)c(Br)c1	none
CC(C)NC(=O)Nc1ccc2c(c1)C(=O)N([C@H](C)CO)C[C@H](C)[C@H](CN(C)S(C)(=O)=O)OCCCC[C@H](C)O2	none (no result: ID4 SMM)
COc1ccc(NCC(O)Cn2ccc3ccccc32)cc1 (stereo unspecified)	none
COc1ccc(C(=O)Nc2sc3c(c2C(N)=O)CCCC3)cc1OC	p53 PUMA act 76
COc1cccc(OCC(=O)Nc2ccccc2[N+](=O)[O-])c1	none
C[C@H](CO)N1C[C@H](C)[C@@H](CN(C)C(=O)Nc2ccccc2F)Oc2cc(-c3ccc(C(=O)N(C)C)cc3)ccc2S1(=O)=O	ID4 SMM active
CSc1ncc(Cl)c(C(=O)Nc2nnc(SC/C=C/c3ccccc3)s2)n1	none
Cc1ccc(N(C(C)C(=O)Nc2cc(Cl)cc(Cl)c2)S(C)(=O)=O)cc1 (stereo unspecified)	none
COc1ccc(OCC(=O)Nc2ccc(OC)cc2[N+](=O)[O-])cc1	p53 PUMA act 98.0
Cc1nc2ccccc2n1CC(O)COc1ccc(C(=O)O)cc1 (stereo unspecified)	none
CCOc1ccccc1Nc1nc(N)nc(CSc2nccc(C)n2)n1	none
CCc1ccc(OCC(=O)Nc2cccnc2)c(Br)c1	p53 PUMA act 95.5
CCc1ccccc1OCC(=O)Nc1sc2c(c1C(N)=O)CCCC2	none
CCn1c(SCC(=O)c2ccc(OC)cc2)nnc1-c1cccs1	none
CCCc1ccc(-c2cc(C(=O)NCc3cnn(C)c3)c3ccccc3n2)cc1	p53 PUMA act 106
COc1ccc(NC(=O)N(C)C[C@@H]2Oc3cc(-c4ccncc4)ccc3S(=O)(=O)N([C@H](C)CO)C[C@H]2C)cc1	ID4 SMM active
COc1cc(NC(=O)COc2ccc(C(C)(C)C)cc2Br)c(OC)cc1Cl	none
COc1cccc(C(=O)Nc2ccc(NC(=O)C3CC=CCC3C(=O)O)cc2)c1 (stereo unspecified)	none
COC(=O)c1ccccc1NC(=O)COc1ccc(C(C)C)cc1Br	p53 PUMA act 54.0
C[C@@H]1CN([C@@H](C)CO)C(=O)Cc2cc(NC(=O)C3CC3)ccc2O[C@H]1CN(C)C(=O)Nc1ccccc1	none
C[C@H](CO)N1C[C@H](C)[C@@H](CN(C)C(=O)c2ccncc2)Oc2cc(C3=CCCC3)ccc2S1(=O)=O	ID4 SMM active
COc1ccc(NC(=O)COc2cc(C)c(Br)cc2C)c([N+](=O)[O-])c1	none
NC(=O)NCC#Cc1ccc2c(c1)[C@]1(C(=O)N2)[C@H](C(=O)N2CCCCCCC2)[C@H]2C(=O)O[C@H](c3ccccc3)[C@H](c3ccccc3)N2[C@@H]1c1ccc(O)cc1	none (no result: p53 PUMA act)
COc1ccc2[nH]cc(CCNC(N)=O)c2c1	none
C[C@H]1CCCCO[C@H](CN(C)Cc2ccccc2)[C@@H](C)CN([C@@H](C)CO)C(=O)c2cc(N(C)C)ccc2O1	none
C[C@@H]1CN([C@@H](C)CO)C(=O)CCCn2cc(nn2)CO[C@H]1CN(C)C(=O)c1ccc(N2CCN(C)CC2)cc1	ID4 SMM active
CC(C)(C)c1ccc(OCC(=O)NCc2ccco2)c(Br)c1	p53 PUMA act 88.5
Cn1cc(CNC(=O)c2cc(-c3ccc(Br)cc3)nc3ccccc23)cn1	none
COc1c2c(cc3oc(CO[C@@H]4O[C@H](CO)[C@@H](O)[C@H](O)[C@H]4O)cc(=O)c13)OC(C(C)(C)O)C2 (stereo partly specified)	none
CCCNC(=O)CSc1nc2nc(C)c(Cc3cccc(C)c3)c(C)n2n1	none
C/C=C(\C)C(=O)O[C@@H]1C(C)=C2[C@H]3OC(=O)[C@](C)(O)[C@]3(O)[C@H](OC(=O)C(C)CC)C[C@@](C)(OC(C)=O)[C@@H]2[C@H]1OC(=O)CCCCCCC (stereo partly specified)	none (no result: ID4 SMM)
Cc1cc(OCC(=O)NCc2ccco2)cc(C)c1Br	none

Assay outcomes (PubChem BioAssay)
